The values below come from PubChem BioAssay (NCI).

About 83,000 compounds went through this panel and 20% of them were active in at least one assay; those are over-represented in the sample as a whole.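 Note: values are percent growth. 100 is the growth of untreated cells, values between 100 and 0 indicate rising inhibition; between -100 and 0 indicates cell death.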 Unmarked numbers belong to inactive results. Calls of active or inactive are those of the source. Rule for the calls: active = growth percent below 10; inactive = the rest.

Among the test systems are DU-145 prostate; MALME-3M melanoma; MDA-MB-231 breast; RXF 393 renal; SF-268 CNS; SF-295 CNS; SF-539 CNS; UACC-257 melanoma; M14 melanoma; HCT-15 colon; HT29 colon; SNB-75 CNS; SNB-19 CNS; U251 CNS; PC-3 prostate; SK-MEL-5 melanoma; UACC-62 melanoma; LOX IMVI melanoma; SK-MEL-28 melanoma; K-562 leukemia.
Common to all, as to assay: NCI-60 one-dose screen, 48 h (100 = growth as untreated, 0 = no growth, -100 = all killed)
What all share (details): 10 µM unless noted

Regarding `O=C(Cc1ccc(Nc2ccnc(C(F)(F)F)c2)cc1)N/N=C/c1ccccc1O`, the growth in the test with DU-145 prostate was 39.3%; with MALME-3M melanoma, 38.8%; in the test on MDA-MB-231 breast, 27.9%; with RXF 393 renal, 49%; in the test on SF-268 CNS, 28.6%; in the test with SF-295 CNS, 30%. Besides, the growth is 24.1% in the test with SF-539 CNS; 34.7% with UACC-257 melanoma; 8.64% (active) in the test on M14 melanoma; 14.6% in the test on HCT-15 colon; 75.4% in the test with HT29 colon; 30.8% in the test with SNB-75 CNS. In addition, the growth is 31.1% with SNB-19 CNS; 23.8% in the test with U251 CNS; 71.1% in the test with PC-3 prostate; 10.8% in the test with SK-MEL-5 melanoma; 10.8% in the test on UACC-62 melanoma; 9.12% (active) with LOX IMVI melanoma. In addition, the growth in the test with SK-MEL-28 melanoma is 106%.
In the case of `Nc1ncnc2c1N=C(c1ccc(F)cc1)CC(c1sc(Cl)nc1Cl)N2` (configuration not stated), the growth in the test on DU-145 prostate is 98.8%; in the test on MALME-3M melanoma it was 111%; in the test with MDA-MB-231 breast, 88.2%; in the test on RXF 393 renal, 78.3%; in the test with SF-268 CNS, 85.4%; in the test on SF-295 CNS, 95.8%. Moreover, the growth in the test on SF-539 CNS is 85.7%; with UACC-257 melanoma it was 91%; in the test on M14 melanoma, 109%; in the test on HCT-15 colon, 102%; in the test on HT29 colon it was 92.2%; in the test with SNB-75 CNS it was 74%. Moreover, the growth with U251 CNS was 84.7%; in the test on PC-3 prostate it was 79.5%; in the test with SK-MEL-5 melanoma it was 92%; in the test on UACC-62 melanoma it was 94.5%; in the test on LOX IMVI melanoma, 93%; in the test with SK-MEL-28 melanoma, 102%.
As for `O=C(Nc1ccc2ncnc(Nc3ccc(F)c(Cl)c3)c2c1)c1cccs1`, the growth is 49.9% in the test with K-562 leukemia; 66.4% in the test with MALME-3M melanoma; 43.4% with MDA-MB-231 breast; -3.16% (active) in the test on RXF 393 renal; 46.4% in the test on SF-295 CNS; 63.5% in the test with SF-539 CNS. Further, the growth in the test on UACC-257 melanoma was 101%; with M14 melanoma, 65%; with HCT-15 colon, 51%; with HT29 colon, 58.7%; with SNB-75 CNS it was 50.5%; with SNB-19 CNS, 68.9%. The growth is 54.7% in the test on U251 CNS; 62.8% with PC-3 prostate; 67.1% in the test with SK-MEL-5 melanoma; 56.4% in the test on UACC-62 melanoma; 51% in the test with LOX IMVI melanoma; 65.8% in the test with SK-MEL-28 melanoma.
For the compound `CC(=O)c1cccc(Nc2ncnc3ccc(NC(=O)c4ccco4)cc23)c1`, the growth with K-562 leukemia was 86.9%; in the test on MALME-3M melanoma, 97.8%; with MDA-MB-231 breast it was 88.4%; in the test with RXF 393 renal, 80.6%; in the test with SF-295 CNS it was 91.9%; in the test on SF-539 CNS it was 103%. The growth was 94.7% in the test on UACC-257 melanoma; 87.4% with M14 melanoma; 86.8% in the test on HCT-15 colon; 82.9% in the test on HT29 colon; 94.3% in the test with SNB-75 CNS; 93.6% in the test with SNB-19 CNS. For the same compound, the growth is 98.1% in the test with U251 CNS; 83.7% in the test on PC-3 prostate; 70.4% in the test with SK-MEL-5 melanoma; 84.1% with UACC-62 melanoma; 92.5% in the test on LOX IMVI melanoma; 98.7% with SK-MEL-28 melanoma.
As for `Cc1cc(NC(=O)c2ccc(N)cc2)ccc1N=Nc1ccc2cc(S(=O)(=O)O)cc(S(=O)(=O)O)c2c1`, the growth with K-562 leukemia was 110%; with MALME-3M melanoma it was 116%; in the test with MDA-MB-231 breast, 109%; in the test on RXF 393 renal, 110%; in the test with SF-268 CNS, 115%; in the test on SF-295 CNS it was 106%. Further, the growth with SF-539 CNS was 107%; in the test with UACC-257 melanoma, 102%; in the test with M14 melanoma, 112%; with HCT-15 colon, 104%; in the test on HT29 colon, 99%; with SNB-75 CNS it was 101%. Besides, the growth with SNB-19 CNS was 129%; in the test on U251 CNS, 92.9%; in the test on PC-3 prostate it was 85.6%; in the test on SK-MEL-5 melanoma it was 111%; in the test with UACC-62 melanoma, 114%; in the test with LOX IMVI melanoma, 99%. Further, in the test with SK-MEL-28 melanoma, the growth is 117%.
As to `CC1(C)C2CCC(O)(C(=O)O)C1C2` (configuration not stated), the growth was 108% in the test on K-562 leukemia; 109% in the test with MALME-3M melanoma; 98.9% in the test on MDA-MB-231 breast; 136% in the test with RXF 393 renal; 112% in the test with SF-268 CNS; 103% in the test with SF-295 CNS. The growth in the test with SF-539 CNS was 103%; in the test on UACC-257 melanoma, 124%; in the test with M14 melanoma, 105%; with HCT-15 colon it was 114%; in the test with HT29 colon, 110%; with SNB-75 CNS, 83.4%. For the same compound, the growth is 102% in the test on SNB-19 CNS; 113% with U251 CNS; 94.9% with PC-3 prostate; 107% in the test on SK-MEL-5 melanoma; 91% in the test with UACC-62 melanoma; 110% in the test on LOX IMVI melanoma. Also, in the test with SK-MEL-28 melanoma, the growth is 102%.
Consider `O=C(O)c1cn(-c2ccccc2)nc1-c1ccc(O)cc1`, for which the growth in the test on K-562 leukemia was 100%; in the test on MALME-3M melanoma, 105%; in the test with MDA-MB-231 breast, 95.7%; in the test on RXF 393 renal, 108%; with SF-295 CNS, 92.8%; in the test on SF-539 CNS, 101%. The growth was 85.1% with UACC-257 melanoma; 91.8% in the test on M14 melanoma; 98.4% with HCT-15 colon; 94.7% with HT29 colon; 86.1% in the test on SNB-75 CNS; 97.4% in the test with SNB-19 CNS. The growth in the test with U251 CNS is 96.4%; with PC-3 prostate, 91.2%; with SK-MEL-5 melanoma it was 106%; with UACC-62 melanoma, 90.8%; in the test with LOX IMVI melanoma, 91.7%; in the test with SK-MEL-28 melanoma, 101%.
Consider `CCCCCCCCCCCCCCCCCC1=NC(C)(C)CN1C(C)(C)CO`, for which the growth with K-562 leukemia is -56.6% (active); in the test with MALME-3M melanoma, -58.1% (active); with MDA-MB-231 breast it was -71.6% (active); in the test on RXF 393 renal it was -68.7% (active); in the test with SF-268 CNS it was -84.6% (active); in the test on SF-295 CNS it was 54.3%. The growth was -45% (active) with SF-539 CNS; -41% (active) with UACC-257 melanoma; -100% (active) in the test with M14 melanoma; 1.33% (active) in the test on HCT-15 colon; -100% (active) in the test with HT29 colon; -1.88% (active) with SNB-75 CNS. Also, the growth was -100% (active) in the test on U251 CNS; -1.05% (active) with PC-3 prostate; -53% (active) in the test with SK-MEL-5 melanoma; -86.9% (active) in the test with UACC-62 melanoma; -100% (active) with LOX IMVI melanoma; -100% (active) in the test on SK-MEL-28 melanoma.
